For assay [1], the target named is Estrogen receptor (Homo sapiens) (UniProt P03372). The assay is described as follows: qHTS assay for small molecule antagonists of estrogen receptor alpha signaling (AID 588513; active = well fitted curve in the direction sought with a large enough effect in the signal ratio, with a control signal flat, not every such curve was filed as active; the % refers to the signal ratio; also: potency is read from the fitted curve at half-maximal effect). An outline of the steps: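 Fluorescence from CCF4 substrate after 2 h at room temperature gave reporter activity; cells had been exposed to compound and 0.5nM 17-beta-estradiol for 18 h at 37 C. Hill-equation fitting yielded IC50 and maximal response.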
Chain of Estrogen receptor (Homo sapiens) (P03372 whole entry, looked up): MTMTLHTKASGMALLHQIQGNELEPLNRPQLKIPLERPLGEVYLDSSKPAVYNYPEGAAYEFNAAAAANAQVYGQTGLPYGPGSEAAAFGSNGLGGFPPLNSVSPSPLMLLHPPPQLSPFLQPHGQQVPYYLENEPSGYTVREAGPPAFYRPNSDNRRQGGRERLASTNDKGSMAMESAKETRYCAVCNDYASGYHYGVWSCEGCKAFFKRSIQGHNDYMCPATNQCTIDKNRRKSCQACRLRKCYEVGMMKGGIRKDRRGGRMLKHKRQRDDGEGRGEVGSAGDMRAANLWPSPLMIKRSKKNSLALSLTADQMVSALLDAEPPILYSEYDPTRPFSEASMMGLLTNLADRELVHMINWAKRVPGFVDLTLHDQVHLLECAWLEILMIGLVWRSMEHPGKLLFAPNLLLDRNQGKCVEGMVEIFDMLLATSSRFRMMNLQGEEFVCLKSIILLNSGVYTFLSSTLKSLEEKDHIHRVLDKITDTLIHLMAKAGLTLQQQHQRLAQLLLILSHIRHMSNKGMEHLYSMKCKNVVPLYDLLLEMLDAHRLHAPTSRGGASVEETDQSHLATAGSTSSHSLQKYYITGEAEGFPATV
Background: Quantitative high-throughput screening tests each substance at several concentrations.

The target is the same in assay [2]. The assay is described as follows: qHTS assay for small molecule agonists of estrogen receptor alpha signaling (AID 588514; calls by dose curve;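 also: 0% = vehicle only and 100% = reference agonist; nearly all actives have a fitted effect of over 70% in size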). An outline of the steps:
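ER-alpha-UAS-bla GripTite HEK 293 cells in medium with 2% charcoal/dextran-treated FBS were treated with compound titrations at 37 C for 18 hrs; beta-lactamase reporter read by CCF4 fluorescence after 2 hrs at RT.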

Assay [3] concerns the target Androgen receptor (Homo sapiens) (UniProt P10275). The assay is described as follows: qHTS assay for small molecule agonists of androgen receptor signaling (AID 588515; active = well fitted curve in the direction sought with a large enough effect in the signal ratio, with a control signal flat; the % refers to the signal ratio; also: % is scaled to controls: 0 for no effect and ±100 for the full control effect). The following applies: AR-UAS-bla HEK293, beta-lactamase ratio, agonist 16 h; stronger effect = higher value. An outline of the steps: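 EC50 and efficacy came from Hill fits of titrations (up to 92 uM) normalized to 30 nM R1881 as 100% and DMSO as 0%. Compound exposure was 16 h at 37 C on AR-UAS-bla HEK293 cells, with a 405/460/530 nm CCF4 fluorescence read.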

The target of assay [4] is Glucocorticoid receptor (Homo sapiens) (UniProt P04150). The experiment in a line: qHTS assay for small molecule agonists of glucocorticoid receptor signaling (AID 588532; active = well fitted curve in the direction sought with a large enough effect in the signal ratio, with a control signal flat; the % refers to the signal ratio;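 also: 100% = dexamethasone at 0.1 µM and 0% = DMSO only wells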). The following applies: HeLa MMTV-bla, beta-lactamase ratio, agonist, 18 h; stronger effect = higher value; percent of dexamethasone control, DMSO zero. An outline of the steps:
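Stimulation of a glucocorticoid response element-driven beta-lactamase gene was measured in HeLa cells. Responses were scaled between DMSO basal and 0.1 uM dexamethasone, then fitted for half-maximal stimulation.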

Assay [5] has the same target. The experiment in a line: qHTS assay for small molecule antagonists of glucocorticoid receptor signaling (AID 588533; active = well fitted inhibition curve with a large enough effect in the signal ratio, with a control signal flat, not every such curve was filed as active; the % refers to the signal ratio;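 also: cells stimulated with 2 nM dexamethasone as agonist; % is scaled to controls: 0 for no effect and ±100 for the full control effect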). An outline of the steps:
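Antagonist-mode qHTS: compound titrations added to GRE-bla HeLa cells, then dexamethasone 2 nM final; 18 h, 37 C. CCF4 FRET fluorescence normalized to dexamethasone and DMSO; IC50 from Hill fit.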

Assay [6] addresses Peroxisome proliferator-activated receptor gamma (Homo sapiens) (UniProt P37231). The experiment in a line: qHTS assay for small molecule agonists of peroxisome proliferator-activated receptor gamma signaling (AID 588536; active = well fitted curve in the direction sought with a large enough effect in the signal ratio, with a control signal flat, not every such curve was filed as active; the % refers to the signal ratio;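 also: 0% = DMSO basal wells and 100% = rosiglitazone at 2 µM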). An outline of the steps:
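Ratiometric blue/green fluorescence (405 nm excitation; 460 and 530 nm emission) from CCF4-loaded HEK293 reporter cells serves as signal. Exposure to test compounds lasts 16 h at 37 C in medium containing 1% charcoal/dextran-treated serum.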

Assay [7] deals with Vitamin D3 receptor (Homo sapiens) (UniProt P11473). The experiment in a line: qHTS assay for small molecule agonists of vitamin D receptor signaling (AID 588543; calls by dose curve;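 also: 0% = DMSO basal and 100% = reference agonist control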). An outline of the steps: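 Reporter cells (HEK293T, VDR-UAS-bla) were seeded in medium with 2% charcoal-stripped serum and incubated 5 h, then compounds in concentration series were added for 16 h at 37 °C. Stimulation was scaled between DMSO basal and 50 nM 1α,25-dihydroxyvitamin D3.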
Chain of Vitamin D3 receptor (Homo sapiens) (P11473 whole entry, looked up): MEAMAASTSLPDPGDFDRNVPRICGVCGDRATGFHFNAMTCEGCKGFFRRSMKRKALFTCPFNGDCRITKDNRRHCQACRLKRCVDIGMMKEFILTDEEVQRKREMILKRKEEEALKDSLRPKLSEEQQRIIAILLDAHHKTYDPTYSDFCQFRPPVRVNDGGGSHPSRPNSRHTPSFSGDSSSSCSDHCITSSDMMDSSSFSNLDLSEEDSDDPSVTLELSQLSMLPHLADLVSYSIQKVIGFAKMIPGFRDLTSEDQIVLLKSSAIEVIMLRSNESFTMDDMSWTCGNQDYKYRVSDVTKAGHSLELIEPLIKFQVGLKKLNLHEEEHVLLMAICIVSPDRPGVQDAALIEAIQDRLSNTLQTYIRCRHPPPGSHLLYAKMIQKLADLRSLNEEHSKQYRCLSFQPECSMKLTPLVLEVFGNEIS

Assay [8] is described as follows: qHTS assay for small molecule agonists of the antioxidant response element (ARE) signaling pathway (AID 651741; active = well fitted activation curve with a large enough effect in the signal ratio; the % refers to the signal ratio; also: potency is read from the fitted curve at half-maximal effect). The gist of the method:
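ARE-bla HepG2 cells (beta-lactamase reporter under ARE control) were plated at 2,000 cells/well, preincubated 5 h at 37 C/5% CO2, then treated with DMSO-dissolved compounds for 16 h at 37 C; LiveBLAzer B/G FRET substrate added, fluorescence read after 2 h at room temperature.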

Assay [9] in a line: qHTS assay for environmental chemicals that activate the Aryl hydrocarbon Receptor (AhR) signaling pathway (AID 651777). Also: % of control where 0% means no effect; nearly all actives have a fitted effect of over 15% in size. The following applies: 1A2-DRE human hepatoma cells, luciferase, 24 h; stronger effect = higher value. The gist of the method: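 Following a 24 hr incubation with test chemicals at 37 C and 5% CO2, 1A2-DRE human hepatoma cells received One-Glo reagent; after 30 min at room temperature, luciferase output reflected CYP1A2 induction via AhR.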

Assay [10] can be described thus: qHTS assay for cell viability of HEK293 cells (AID 743288). Also: potency is read from the fitted curve at half-maximal effect; nearly all actives have a fitted effect of over 50% in size. The following applies: ATP luminescence (CellTiter-Glo), 18 h; max response: stronger effect = lower value. The gist of the method: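 HEK293 parental, 2,000 cells/well; ≥5 h pre-incubation 37 C; pintool compound addition; 18 h, 37 C; CellTiter-Glo 30 min RT; luminescence read.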
Assay [11] relates to Zika virus NS2B-NS3 protease. The assay is described as follows: Primary screen GU AMC qHTS for Zika virus inhibitors (AID 1347154). Also: nearly all actives have a fitted effect of over 70% in size. An outline of the steps:
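Unlinked Zika NS2B hydrophilic domain/NS3 protease domain noncovalent complex (25 nM final) in 10 mM Tris-HCl pH 8.0, 0.01% Tween 20, with AMC peptide substrate. Fluorescence (ex 340, em 450 nm) change over 15 min, room temperature; percent inhibition fitted to 4-parameter Hill equation.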

A short description of assay [12]: qHTS to identify inhibitors of the type 1 interferon - major histocompatibility complex class I in skeletal muscle: primary screen against the NCATS Mechanism Interrogation Plate v5.0 (MIPE) Libary (AID 1347411).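 Also: plate controls were vehicle for no effect and reference inhibitor for full effect; nearly all actives have a fitted effect of over 65% in size.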 The gist of the method: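 Immortalized human C25cl48 myoblasts with HiBit knocked into endogenous HLA-B*08:01 were stimulated with 4.0 ng/ml IFN-beta and exposed to compounds (11-point 1:3 titration, top 46 uM final) for 24 hrs at 37 C; HiBiT lytic luminescence measured.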

Assay [13] is described as follows: Primary qHTS for small molecule stabilizers of the endoplasmic reticulum resident proteome: Secreted ER Calcium Modulated Protein (SERCaMP) assay (AID 1508630). Also: % is scaled to controls: 0 for no effect and ±100 for the full control effect. An outline of the steps: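 GLuc-SERCaMP-expressing SH-SY5Y cells, pretreated 16 h with compound, are challenged with thapsigargin to empty ER calcium stores; after 4 h, coelenterazine is added directly to the medium and luminescence is imaged.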

Assay [14] is described as follows: Primary qHTS for inhibitors of nuclear receptor binding SET domain protein 2 (NSD2) in an isogenic RCH-ACV NSD2 p.E1099K mutant (9B) (AID 1645876). Also: % is scaled to controls: 0 for no effect and ±100 for the full control effect; nearly all actives have a fitted effect of over 70% in size.
A short description of assay [15]: Primary qHTS for inhibitors of nuclear receptor binding SET domain protein 2 (NSD2) in an RCH-ACV wild type WT cells (2C) (AID 1645877). Also: % is scaled to controls: 0 for no effect and ±100 for the full control effect; nearly all actives have a fitted effect of over 70% in size.
In assay [16] the target is Glutathione peroxidase 1 (Homo sapiens) (UniProt P07203). The experiment in a line: Primary qHTS Assay for Inhibitors of Recombinant Selenoprotein Glutathione Peroxidase 1 (GPX1) (AID 1845191). Also: nearly all actives have a fitted effect of over 65% in size. The gist of the method:
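Recombinant GPX1 (10 nM final) was preincubated with compound for 30 min at room temperature, then reacted with 1 mM GSH, 0.5 mM CHP, 0.5 mM NADPH and 100 nM glutathione reductase; NADPH fluorescence (340/450 nm) was read at 0 and 15 min.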

In assay [17] the target is Phospholipid hydroperoxide glutathione peroxidase GPX4 (Homo sapiens) (UniProt P36969). The assay is described as follows: Primary qHTS Assay for Inhibitors of Recombinant Selenoprotein Glutathione Peroxidase 4 (GPX4) (AID 1845192). Also: nearly all actives have a fitted effect of over 65% in size. The following applies: outcome: dose series up to 50 µM unless noted. An outline of the steps:
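GR-coupled readout: 100 nM GR, 1 mM GSH, 0.5 mM NADPH; NADPH fluorescence (ex 340/em 450 nm) read at t=0 and after 15 min RT. GPX4 200 nM, preincubated 30 min with compound; substrate 0.5 mM CHP.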

Assay [18] is described as follows: qHTS drug screen for cell cycle checkpoint inhibitors in PARPi-resistant BRCA-mutant ovarian cancer cell lines. (AID 1963452; calls by dose curve). The following applies: PEO1/OlaR viability, CellTiter-Glo luminescence, 96 h, stronger effect = lower value. An outline of the steps:
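PEO1, PEO4 and PEO1/OlaR ovarian cancer cells, 600 per well, exposed 96 h at 37C to a dilution series. Viability read by CellTiter-Glo luminescence, normalized to DMSO and empty wells; activity summarized as Z-AUC.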

The target of assay [19] is Nuclear receptor subfamily 1 group I member 2 (Rattus norvegicus) (UniProt Q9R1A7). The assay is described as follows: qHTS assay for small molecule activators of the rat pregnane X receptor (rPXR) signaling pathway (AID 651751; call rule not given here; also: 0% is about no effect). The following applies: rPXR reporter cells, luciferase (One-Glo), 24 h.
Chain of Nuclear receptor subfamily 1 group I member 2 (Rattus norvegicus) (Q9R1A7 whole entry, looked up): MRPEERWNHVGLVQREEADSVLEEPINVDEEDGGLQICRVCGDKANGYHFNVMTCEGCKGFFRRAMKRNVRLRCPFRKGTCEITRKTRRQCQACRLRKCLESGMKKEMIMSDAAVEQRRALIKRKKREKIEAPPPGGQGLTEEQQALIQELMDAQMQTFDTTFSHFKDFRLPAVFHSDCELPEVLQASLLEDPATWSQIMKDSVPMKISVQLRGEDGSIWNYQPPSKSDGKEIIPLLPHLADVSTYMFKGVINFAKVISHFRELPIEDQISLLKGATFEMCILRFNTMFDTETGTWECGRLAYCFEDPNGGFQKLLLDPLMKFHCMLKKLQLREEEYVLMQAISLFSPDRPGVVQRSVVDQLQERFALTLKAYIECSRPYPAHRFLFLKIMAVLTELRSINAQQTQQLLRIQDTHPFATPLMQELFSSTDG
For assay [20], the target named is Calcium and integrin-binding protein 1 (Homo sapiens) (UniProt Q99828). The assay is described as follows: Primary qHTS for Identification of Calcium Integrin Binding Protein 1 (CIB1) Competitor (AID 1508620). The gist of the method: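 Fluorescence polarization competition: CIB1-GST (1 uM final) preincubated with compound 15 min at room temperature, then FITC-labeled alphaIIb peptide (100 nM final) added for another 15 min. Polarization read at Ex 480/Em 540.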
Chain of Calcium and integrin-binding protein 1 (Homo sapiens) (Q99828 whole entry, looked up): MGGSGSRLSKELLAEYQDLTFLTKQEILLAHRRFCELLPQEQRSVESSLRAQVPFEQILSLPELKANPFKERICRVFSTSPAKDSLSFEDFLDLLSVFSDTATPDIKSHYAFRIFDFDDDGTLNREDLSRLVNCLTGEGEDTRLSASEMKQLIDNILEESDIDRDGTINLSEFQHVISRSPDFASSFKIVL

Assay [21] can be described thus: NCATS anti-infectives library activity on HEK293 viability as a counter-qHTS vs the C. elegans viability qHTS (AID 1745854). An outline of the steps:
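HEK293 cells, 1500 per well, exposed 24 hr at 37C in 5% CO2 to compounds in a 1:5 titration, up to 41.7 uM final. Viability read as CellTiter-Glo luminescence after 10 min at room temperature.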

In assay [22] the target is Cytochrome P450 2D6 (Homo sapiens) (UniProt P10635). The experiment in a line: Cytochrome P450 family 2 subfamily D member 6 (CYP2D6) small molecule antagonists: luciferase biochemical (cell-free) qHTS assay (AID 1645840; active = well fitted curve in the direction sought with a large enough effect in the repeat runs; an effect the other way counts as inactive or inconclusive; also: potency is read from the fitted curve at half-maximal effect; nearly all actives have a fitted effect of over 55% in size). The gist of the method: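 P450-Glo luminescent screen: recombinant CYP2D6 enzyme–proluciferin substrate mix preincubated with compound 10 min at room temperature, then NADPH regeneration added for 1 h at room temperature. Detection reagent added for 20 min; luciferin light read as relative luminescence units.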

For assay [23], the target named is Cytochrome P450 2C9 (Homo sapiens) (UniProt P11712). The assay is described as follows: Cytochrome P450 family 2 subfamily C member 9 (CYP2C9) small molecule antagonists: luciferase biochemical (cell-free) qHTS assay (AID 1645842; active = well fitted curve in the direction sought with a large enough effect in the repeat runs; an effect the other way counts as inactive or inconclusive; also: potency is read from the fitted curve at half-maximal effect; nearly all actives have a fitted effect of over 55% in size). The gist of the method: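 Luminescence, after 20 min with luciferin detection reagent, reflected CYP2C9 turnover during a 1 h NADPH-driven reaction at 37C. Enzyme-substrate mix contained 0.4% bovine serum albumin and was preincubated with compound 10 min at room temperature.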
Chain of Cytochrome P450 2C9 (Homo sapiens) (P11712 whole entry, looked up): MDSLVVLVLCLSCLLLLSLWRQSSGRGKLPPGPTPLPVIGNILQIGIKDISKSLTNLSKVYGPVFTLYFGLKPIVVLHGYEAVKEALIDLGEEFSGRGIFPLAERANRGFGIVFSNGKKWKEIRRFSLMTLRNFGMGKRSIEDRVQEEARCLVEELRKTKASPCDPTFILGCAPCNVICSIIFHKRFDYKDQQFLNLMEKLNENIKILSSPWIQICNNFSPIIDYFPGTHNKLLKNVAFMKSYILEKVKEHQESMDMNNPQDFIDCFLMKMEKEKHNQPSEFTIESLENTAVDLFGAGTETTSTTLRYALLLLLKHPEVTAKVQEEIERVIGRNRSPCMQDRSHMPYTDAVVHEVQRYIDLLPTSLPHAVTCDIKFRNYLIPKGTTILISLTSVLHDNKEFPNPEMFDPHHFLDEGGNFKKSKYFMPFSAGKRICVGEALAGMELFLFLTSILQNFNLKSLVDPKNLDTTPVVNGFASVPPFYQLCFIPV

Setting [24] is: measured here: PEO1 parental Z-AUC.

Records with an inconclusive call do not appear. The source made the active and inactive calls. Unless noted, calls follow the shape of the dose curve; as a rule, active = well fitted curve in the direction sought with a large enough effect; inconclusive = small, poorly fitted or top-dose-only effect, or another doubt; inactive = no such curve, though single readings can be large; an effect the other way counts as inactive or inconclusive.

Chain of Glutathione peroxidase 1 (Homo sapiens) (P07203 whole entry, looked up): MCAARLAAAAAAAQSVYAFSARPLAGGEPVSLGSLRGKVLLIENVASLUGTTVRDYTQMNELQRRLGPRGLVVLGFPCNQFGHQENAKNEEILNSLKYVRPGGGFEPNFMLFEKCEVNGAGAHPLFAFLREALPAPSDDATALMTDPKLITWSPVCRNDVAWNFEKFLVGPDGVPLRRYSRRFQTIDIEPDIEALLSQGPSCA
Chain of Phospholipid hydroperoxide glutathione peroxidase GPX4 (Homo sapiens) (P36969 whole entry, looked up): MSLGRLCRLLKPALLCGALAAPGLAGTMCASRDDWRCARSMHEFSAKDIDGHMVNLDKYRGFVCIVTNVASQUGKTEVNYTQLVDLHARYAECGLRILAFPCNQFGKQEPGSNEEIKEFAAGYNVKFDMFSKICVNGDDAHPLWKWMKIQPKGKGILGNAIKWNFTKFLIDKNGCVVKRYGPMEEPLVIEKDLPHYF
Chain of Glucocorticoid receptor (Homo sapiens) (P04150 whole entry, looked up): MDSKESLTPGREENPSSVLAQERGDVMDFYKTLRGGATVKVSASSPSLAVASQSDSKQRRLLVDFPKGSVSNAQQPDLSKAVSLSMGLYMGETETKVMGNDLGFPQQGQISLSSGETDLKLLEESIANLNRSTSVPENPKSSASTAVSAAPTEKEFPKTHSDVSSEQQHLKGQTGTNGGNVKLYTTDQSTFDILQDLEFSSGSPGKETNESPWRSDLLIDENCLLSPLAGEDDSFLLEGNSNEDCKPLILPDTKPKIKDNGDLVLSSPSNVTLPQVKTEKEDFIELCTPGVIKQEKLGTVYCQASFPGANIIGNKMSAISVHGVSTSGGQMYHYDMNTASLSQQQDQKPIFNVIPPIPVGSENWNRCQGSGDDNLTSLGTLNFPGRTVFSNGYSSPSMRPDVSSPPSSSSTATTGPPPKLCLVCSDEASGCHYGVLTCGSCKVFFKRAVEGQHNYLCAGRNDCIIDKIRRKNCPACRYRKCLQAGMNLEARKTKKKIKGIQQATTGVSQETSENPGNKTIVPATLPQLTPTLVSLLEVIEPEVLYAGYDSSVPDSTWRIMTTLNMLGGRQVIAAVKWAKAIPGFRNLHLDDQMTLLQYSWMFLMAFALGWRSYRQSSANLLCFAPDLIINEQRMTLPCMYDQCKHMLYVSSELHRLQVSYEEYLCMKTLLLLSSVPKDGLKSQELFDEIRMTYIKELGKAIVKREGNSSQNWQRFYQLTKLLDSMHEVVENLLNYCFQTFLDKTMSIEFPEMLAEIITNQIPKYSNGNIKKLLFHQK
Chain of Peroxisome proliferator-activated receptor gamma (Homo sapiens) (P37231 whole entry, looked up): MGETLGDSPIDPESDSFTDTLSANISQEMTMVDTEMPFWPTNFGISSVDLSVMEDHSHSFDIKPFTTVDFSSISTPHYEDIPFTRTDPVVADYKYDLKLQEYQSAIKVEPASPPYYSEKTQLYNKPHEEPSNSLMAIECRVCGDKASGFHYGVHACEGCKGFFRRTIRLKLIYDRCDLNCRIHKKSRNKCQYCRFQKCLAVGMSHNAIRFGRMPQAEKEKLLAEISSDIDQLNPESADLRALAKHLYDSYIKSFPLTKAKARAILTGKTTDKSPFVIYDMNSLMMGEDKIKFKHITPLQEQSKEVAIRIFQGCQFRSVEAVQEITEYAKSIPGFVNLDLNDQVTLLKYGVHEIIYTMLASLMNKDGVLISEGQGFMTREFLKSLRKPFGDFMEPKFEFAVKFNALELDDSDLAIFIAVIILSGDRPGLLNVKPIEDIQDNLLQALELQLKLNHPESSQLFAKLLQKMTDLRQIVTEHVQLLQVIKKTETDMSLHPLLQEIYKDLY
Chain of Androgen receptor (Homo sapiens) (P10275 whole entry, looked up): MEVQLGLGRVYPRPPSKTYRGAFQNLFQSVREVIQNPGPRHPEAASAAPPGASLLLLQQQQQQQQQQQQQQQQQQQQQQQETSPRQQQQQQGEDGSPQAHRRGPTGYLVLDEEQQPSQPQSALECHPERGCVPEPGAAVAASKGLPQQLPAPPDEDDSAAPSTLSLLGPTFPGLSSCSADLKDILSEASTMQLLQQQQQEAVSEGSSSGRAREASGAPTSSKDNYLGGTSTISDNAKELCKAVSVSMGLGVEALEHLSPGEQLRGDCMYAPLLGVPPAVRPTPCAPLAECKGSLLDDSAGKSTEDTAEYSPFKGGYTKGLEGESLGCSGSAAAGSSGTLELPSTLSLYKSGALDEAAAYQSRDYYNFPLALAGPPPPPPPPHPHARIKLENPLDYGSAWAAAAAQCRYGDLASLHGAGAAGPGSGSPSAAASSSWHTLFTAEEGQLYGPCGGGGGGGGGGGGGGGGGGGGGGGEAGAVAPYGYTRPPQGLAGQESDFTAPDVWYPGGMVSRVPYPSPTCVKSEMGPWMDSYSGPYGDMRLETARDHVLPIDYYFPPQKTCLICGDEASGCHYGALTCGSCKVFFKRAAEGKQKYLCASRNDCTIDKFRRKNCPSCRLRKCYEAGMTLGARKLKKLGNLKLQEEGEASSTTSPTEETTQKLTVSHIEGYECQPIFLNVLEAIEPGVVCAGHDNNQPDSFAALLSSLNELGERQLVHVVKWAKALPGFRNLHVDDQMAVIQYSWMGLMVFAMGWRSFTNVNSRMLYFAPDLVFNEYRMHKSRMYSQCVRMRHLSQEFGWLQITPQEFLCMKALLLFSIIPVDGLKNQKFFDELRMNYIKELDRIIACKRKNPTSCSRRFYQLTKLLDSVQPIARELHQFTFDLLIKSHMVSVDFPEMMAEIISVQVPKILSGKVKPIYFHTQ

With `Clc1ccc(-c2nc3sccn3c2/C=N/OCc2ccc(Cl)c(Cl)c2)cc1`, the Potency in assay [1] was 20 µM [inhibitor] (active); in assay [8], 24.3 µM (active); in [10] it was 50.1 µM (active). For the same compound, the compound was classed as inactive in assay [2], in assay [5], in assay [6] and in [7]. Besides, the activation is -9.11% (inactive) in [3], 2.87% (inactive) in assay [4] and 3.66% (inactive) in assay [9]. For the same compound, the Potency entry in [11], in assay [12], in [13], in [14], in assay [15] and in assay [16] was “inactive” in each case. In addition, the Potency entry in [17] was “inactive”. The Z-AUC in [18] was 1.14 (inactive); in [18] (setting [24]) it was 1.09; in assay [18] (measured here: PEO4 Z-AUC) it was 1.23. For the same compound, the max response in assay [19] was 6.54% (inactive).

For `COc1cccc(OC)c1-c1cc(C(=O)NC2(C(=O)O)C3CC4CC(C3)CC2C4)nn1-c1ccc(C(=O)N(C)CCCN(C)C)cc1C(C)C` (configuration not stated), the Potency entry in [11] was “inactive”.

For `CN(C)/C(N)=N/C(=N)N`, the result in assay [11], in assay [20] and in assay [21] was inactive. Moreover, in assay [16], the Potency entry is “inactive”. Also, the outcome in [17] is “inactive [setting not given]”.

On to `N#C/C(=C(/N)Sc1ccc(N)cc1)c1ccccc1C(F)(F)F`, for which the Potency result in assay [11], in assay [12], in assay [13], in [16] and in assay [17] was “inactive” in each case. The Potency in assay [22] was 16.9 µM (active); in assay [23], 9.52 µM (active). Also, the Z-AUC in [18] was -0.578 (inactive); in assay [18] (setting [24]) it was -0.277; in assay [18] (measured here: PEO4 Z-AUC) it was -0.614.

For the origin of these results see PubChem BioAssay (NCATS).
